Our source for the activity change, negative = inhibition values is PubChem BioAssay AID493026 (Johns Hopkins Ion Channel Center, 2011).

Out of some 1,000 compounds screened, about 150 (15%) were called active.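 The calls were made as follows: active = activity change at least 3 SD of negative controls below their mean in both duplicate wells; inactive = the rest.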 The sample as a whole holds a higher share of actives than the screen did.

Sequence of Potassium voltage-gated channel subfamily KQT member 1 (Homo sapiens) (P51787 whole entry, looked up): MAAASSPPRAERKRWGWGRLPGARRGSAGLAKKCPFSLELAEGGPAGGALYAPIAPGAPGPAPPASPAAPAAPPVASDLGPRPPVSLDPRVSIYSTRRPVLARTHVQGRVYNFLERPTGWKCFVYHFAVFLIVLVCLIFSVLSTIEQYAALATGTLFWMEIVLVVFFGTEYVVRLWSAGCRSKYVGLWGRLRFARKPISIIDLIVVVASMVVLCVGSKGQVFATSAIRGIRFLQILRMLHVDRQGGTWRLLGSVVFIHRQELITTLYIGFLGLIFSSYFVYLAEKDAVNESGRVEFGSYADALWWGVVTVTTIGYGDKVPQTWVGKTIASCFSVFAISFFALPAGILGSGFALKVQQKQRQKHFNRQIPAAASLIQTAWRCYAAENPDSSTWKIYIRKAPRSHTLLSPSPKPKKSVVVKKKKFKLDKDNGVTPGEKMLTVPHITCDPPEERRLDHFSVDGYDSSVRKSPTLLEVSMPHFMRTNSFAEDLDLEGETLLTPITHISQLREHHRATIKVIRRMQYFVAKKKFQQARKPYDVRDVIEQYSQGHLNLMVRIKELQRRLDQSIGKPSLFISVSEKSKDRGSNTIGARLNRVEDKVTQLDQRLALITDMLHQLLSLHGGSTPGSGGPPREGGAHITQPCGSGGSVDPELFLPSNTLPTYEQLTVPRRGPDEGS

The test addresses Potassium voltage-gated channel subfamily KQT member 1 (Homo sapiens) (UniProt P51787). The test is described as follows: KCNQ1 thallium flux decrease by hits – cell-based, FluxOR thallium flux, counter-screen for KCNQ2 inhibitor project (AID 493026).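 Also: CHO cells stably transfected with KCNQ1 and depolarized by potassium stimulus.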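 As to activity change, negative = inhibition: peak minus minimum fluorescence over baseline after thallium addition; 0% = vehicle negative control and -100% = blank without thallium stimulus.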 As to conditions: KCNQ1-expressing cells, FluxOR thallium flux fluorescence, at 10 µM; hits give low values.
Turning to `C=CS(=O)c1sc(Cl)c(N2CCOCC2)c1[N+](=O)[O-]` (stereo unspecified), the activity change, negative = inhibition was -35% (active).
With `Cc1ccc(C(C)C)cc1OCC(=O)Nc1ccccc1N1CCCC1`, the activity change, negative = inhibition entry is “inactive”.
`COc1cccc(COc2ccc(N(C)S(=O)(=O)c3ccccc3)cc2)c1`: the activity change, negative = inhibition result is “inactive”.
Consider `COC(=O)C1=C(C)N(C(C)c2ccccc2)C(=O)/C1=C\c1ccco1` (stereo unspecified), for which the activity change, negative = inhibition result was “inactive”.
In the case of `CC(NC(=S)NNS(=O)(=O)c1ccc(C(C)(C)C)cc1)c1ccccc1` (stereo unspecified) it was “inactive”.
As to `CC(C)C(NC(=O)OCc1ccccc1)C(=O)OCC(=O)N1C(C)CCCC1C` (stereo unspecified), the activity change, negative = inhibition entry was “inactive”.
As to `Cc1ccc(N2C(=O)C3C(c4ccccc4)(C2=O)C3(c2ccccc2)c2ccccc2)cc1` (stereo unspecified), the activity change, negative = inhibition entry is “inactive”.
Take `Cc1cccc(C(=O)OC(C)C(=O)NC2CCCc3ccccc32)c1O` (stereo unspecified): the activity change, negative = inhibition result is “inactive”.
As for `CCc1ccc(-c2nn(-c3ccccc3)cc2CSC(=N)N)cc1`, the activity change, negative = inhibition is -39.5% (active).
With `Cc1ccc(C(=O)c2c(NC(=O)c3ccccc3)sc(C)c2C)cc1`, the activity change, negative = inhibition result is “inactive”.
For `CSCc1cc(N(C)C)nc(SCc2ccc(Cl)cc2Cl)n1`, the activity change, negative = inhibition entry is “inactive”.
On to `COc1ccc(CN(C)C(C)C(=O)NC2CCCc3ccccc32)cc1` (stereo unspecified), for which the activity change, negative = inhibition entry is “inactive”.
Turning to `CCOC(=O)N1CCC(N(CCOC)C(=O)Nc2ccc(C)c(C)c2)CC1`, the activity change, negative = inhibition is -30.5% (active).
`Cc1nc2ccccc2c(-c2ccccc2)c1C(=O)c1ccccc1`: the activity change, negative = inhibition result is “inactive”.
Turning to `C=CCn1c(SCC(=O)/C(C#N)=C(\C)N)nc2sc(C)c(C)c2c1=O`, the activity change, negative = inhibition result is “inactive”.
As to `CC(C(=O)NCC1CCCCC1)N(C)Cc1cccc(Cl)c1` (stereo unspecified), the activity change, negative = inhibition is -42.5% (active).
`CCc1ccc2ncc(C(=O)c3ccccc3)c(N3CCOCC3)c2c1`: the activity change, negative = inhibition result was “inactive”.
In the case of `CN(Cc1ccccc1F)C(=O)C(Cc1ccccc1)NC(=O)c1ccccc1` (stereo unspecified), the activity change, negative = inhibition result was “inactive”.
With `CC(C)N(C(=O)CSc1nc(COc2ccccc2)nc2ccccc12)C(C)C`, the activity change, negative = inhibition is -44% (active).
In the case of `COc1ccc(Cl)cc1NC(=O)CN(C)Cc1ccc(OC)c(OC)c1`, the activity change, negative = inhibition result was “inactive”.
Consider `CCc1ccccc1NC(=O)/C(=C/c1ccccc1)c1ccccc1`, for which the activity change, negative = inhibition was -27% (active).
Consider `O=C(OCC(=O)N(CCc1ccccc1)Cc1ccccc1)c1ccccc1[N+](=O)[O-]`, for which the activity change, negative = inhibition entry was “inactive”.
On to `Cc1ccc(C2=Nc3c(ccc4ccccc34)C(c3ccncc3)=NN2)cc1`, for which the activity change, negative = inhibition entry is “inactive”.
On to `Cc1ccccc1N1CCN(CC(=O)NCc2ccc(Cl)cc2)CC1`, for which the activity change, negative = inhibition entry is “inactive”.
Take `CC(C)[C@H](NC(=O)OCc1ccccc1)C(=O)OCc1ccccc1`: the activity change, negative = inhibition result was “inactive”.
On to `Fc1ccc2[nH]c3c(N4CCSCC4)ncnc3c2c1`, for which the activity change, negative = inhibition result is “inactive”.
`CCc1ccc(-c2cc(C(=O)NCc3ccco3)c3ccccc3n2)s1`: the activity change, negative = inhibition result is “inactive”.
Take `O=C(Nc1ccccc1Cl)/C(Cl)=C(\Cl)S(=O)c1ccccc1` (stereo unspecified): the activity change, negative = inhibition result is “inactive”.
Turning to `CCOC(=O)C(C)Sc1nc2ccccc2c(=O)n1CC1CCCCC1` (stereo unspecified), the activity change, negative = inhibition is -33.5% (active).
Take `Cc1ccccc1C(=O)Nc1ccccc1Sc1ccccc1`: the activity change, negative = inhibition entry is “inactive”.
Take `O=C(Nc1ccc(Cl)c(Cl)c1)N1CC=C(c2ccccc2)CC1`: the activity change, negative = inhibition entry was “inactive”.
